Among the data in PubChem BioAssay are z-score values, retold here.

Test [1] in a line: compound effects on lung adenocarcinoma cell viability – A549, calcein-AM fluorescence, 48 h, basal, profiling panel (AID 1162). As to conditions: higher = more signal.
A short description of test [2]: compound effects on differentiated 3T3-L1 adipocyte viability – cell-based, 3T3-L1 adipocytes, calcein-AM fluorescence, 48 h, basal, profiling panel (AID 1163). The following applies: 3T3-L1 adipocytes viability, higher = more signal.
Test [3] is described as follows: compound effects on hepatocellular carcinoma cell viability – HepG2, calcein-AM fluorescence, 48 h, basal, profiling panel (AID 1164). As to conditions: higher = more signal.
Test [4] in a line: compound effects on multiple myeloma cell viability – MM1S, calcein-AM fluorescence, 48 h, basal, profiling panel (AID 1165). As to conditions: higher = more signal.
A short description of test [5]: calcein-AM signal in unstimulated myeloma cells – cell-based, calcein-AM fluorescence, 48 h, PK04 Diversity Set, profiling panel (AID 1166).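 Note: cells grown under basal conditions without added stimulus.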 As to conditions: RPMI8226 myeloma viability, higher = more signal.
Test [6] in a line: JC-1 mitochondrial signal, unstimulated HepG2 cells – cell-based, JC-1 fluorescence, 24 h, 100 nL compound, profiling panel (AID 1167). As to conditions: HepG2 mitochondrial potential, higher = more signal.
Test [7] is described as follows: JC-1 mitochondrial signal, unstimulated adipocytes – cell-based, JC-1 fluorescence, 3T3-L1 adipocytes, 24 h, 100 nL compound, profiling panel (AID 1168). As to conditions: JC-1 mitochondrial fluorescence, higher = more signal, called active from +8 up or from −8 down.
Test [8] is described as follows: JC-1 mitochondrial signal, unstimulated myeloma cells – cell-based, JC-1 fluorescence, RPMI8226, 24 h, 100 nL compound, profiling panel (AID 1169). The following applies: JC-1 mitochondrial potential fluorescence, higher = more signal.
Test [9] in a line: JC-1 mitochondrial signal, unstimulated MM1S myeloma – cell-based, JC-1 fluorescence, 24 h, 100 nL compound, profiling panel (AID 1170). As to conditions: MM1S mitochondrial potential, higher = more signal.
A short description of test [10]: resazurin metabolic signal in A549 cells – cell-based, resazurin fluorescence, 24 h, PK04 Diversity Set, profiling panel (AID 1171). As to conditions: A549 viability, higher = more signal, called active from +8 up or from −8 down. (In general: Alamar Blue is a resazurin reagent that responds to reducing activity.)

Calls of active or inactive are those of the source.
Note: test concentration not given here.

For `COCCOC(=O)N1C(=O)[C@@]2(c3cc(C#CCCO)ccc31)[C@H](c1ccc(O)cc1)N1[C@H](c3ccccc3)[C@H](c3ccccc3)OC(=O)[C@H]1[C@@H]2C(=O)N1CCCCCCC1`, the z-score in test [1] was -0.0601; in test [2], 0.943; in [3], 1.18; in test [4], 0.632; in test [5], -1.22; in test [6] it was -0.701. In addition, the z-score is -0.838 (inactive) in test [7], 0.242 in test [8], 0.271 in [9] and -0.44 (inactive) in test [10].

Turning to `O=C1OCCC/C=C\[C@H]2OC34C=CCN(CCN5CCOCC5)C(=O)[C@H]3N(CCO)C(=O)[C@@H]4C12` (stereo not given in full), the z-score in test [1] is -1.18; in test [2], 1.72; in test [3] it was -0.615; in test [4] it was 1.31; in [5], -0.832; in test [6], -0.41. The z-score in [7] was -1.21 (inactive); in test [8], -0.802; in test [9] it was 0.533; in [10], -1.99 (inactive).

Turning to `CN(C)CCCCNC(=O)[C@@H]1C[C@@H]2C(=O)N[C@@H](CCCCN)C(=O)N2[C@@H]1c1cccc(OCCO)c1`, the z-score in test [1] was -0.144; in test [2], -0.736; in test [3] it was -1.03; in [4], -0.058; in test [5] it was 0.376; in test [6], -1.01. Besides, the z-score in test [7] was -0.0937 (inactive); in [8] it was -0.737; in test [9], -0.0289; in test [10], -0.391 (inactive).

For the compound `COc1ccc(C#Cc2ccc3c(c2)[C@]2(C(=O)N3)[C@H](C(=O)N3CCN(c4ncccn4)CC3)[C@H]3C(=O)O[C@H](c4ccccc4)[C@H](c4ccccc4)N3[C@@H]2c2ccc(O)cc2)cc1`, the z-score was -0.125 in test [1]; 0.583 in test [2]; 0.804 in [3]; -0.156 in [4]; -0.404 in [5]; -1.11 in [6]. In addition, the z-score is 1.08 (inactive) in test [7], -0.899 in test [8], -0.427 in test [9] and -0.164 (inactive) in [10].

With `O=C1O[C@H](c2ccccc2)[C@H](c2ccccc2)N2[C@H]1[C@@H](C(=O)NC[C@H](O)c1ccccc1)[C@]1(C(=O)Nc3ccc(C#CC4(O)CCCCCC4)cc31)[C@H]2c1ccccc1OCCO`, the z-score in test [1] is -0.509; in [2], 0.0001; in test [3], -4.63; in test [4], -3.33; in test [5], -4.19; in test [6], -2.67. Also, the z-score in test [7] was 3.14 (inactive); in [8], -0.99; in test [9] it was -2.01; in [10], -1.39 (inactive).

In the case of `O=C1c2ccccc2[C@](Cc2ccccc2I)(C(=O)O)[C@H](c2ccc(CO)cc2)N1Cc1ccccc1C(F)(F)F`, the z-score in [1] was -0.26; in test [2], -0.24; in [3] it was 0.458; in test [4], -1.58; in test [5], -2.58; in test [6], -0.51. Also, the z-score is -0.476 (inactive) in test [7], -0.832 in [8], -0.478 in test [9] and 0.427 (inactive) in [10].

For `Cc1cc(C)c(C(O)C2C=CC3C(=O)NC(=O)C3N2Nc2ccccn2)c(C)c1` (stereo not given), the z-score was -0.948 in [1]; -0.397 in test [2]; 0.359 in test [3]; 0.22 in test [4]; 0.066 in test [5]; -0.767 in [6]. Besides, the z-score in test [7] is -0.363 (inactive); in [8], -0.188; in test [9] it was -0.0615; in [10], -0.875 (inactive).

Turning to `C=C[C@H](OC)[C@@H](OC(=O)Nc1ccc(SC)cc1)c1ccc(OCCO)cc1`, the z-score is -0.13 in test [1]; 0.559 in test [2]; 0.0758 in test [3]; -0.164 in test [4]; 0.609 in [5]; -2.55 in [6]. The z-score was 0.734 (inactive) in test [7], -0.0748 in test [8], -0.887 in test [9] and -0.139 (inactive) in test [10].

For the compound `O=[N+]([O-])c1ccc(C[n+]2ccc(CCCO)cc2)o1`, the z-score in test [1] is -0.38; in [2], 1.01; in test [3] it was -0.405; in test [4], -0.41; in [5], -2.35; in test [6], -1.07. Further, the z-score is -0.266 (inactive) in test [7], -0.614 in test [8], 0.5 in test [9] and -0.77 (inactive) in [10].

Turning to `NC(=O)[C@]1(Cc2ccccc2)N=C(c2ccc(OCCCO)cc2)O[C@@H]1c1ccccc1`, the z-score was -0.399 in [1]; 0.879 in test [2]; -0.603 in test [3]; -0.598 in [4]; -1.94 in [5]; -1.43 in test [6]. In addition, the z-score in test [7] was -0.517 (inactive); in [8], -0.775; in [9], 1.18; in test [10], -0.784 (inactive).

Regarding `CC(C)NC(=O)[C@@H]1c2ccccc2C(=O)N(C2CCCCC2)[C@H]1c1ccc(CO)cc1`, the z-score in [1] is 0.699; in test [2], -0.209; in [3], 0.581; in [4], -0.594; in [5], -2.04; in test [6], 1.54. The z-score in test [7] is -0.656 (inactive); in [8] it was -0.811; in [9] it was 0.103; in test [10], 1.08 (inactive).

Turning to `COCCn1c(C(=O)N2CCCC2)cc2c1C[C@H]1CN(C(=O)c3ccccc3)[C@@](Cc3ccc(OC)cc3)(C(=O)OC)[C@@H]21`, the z-score is 0.476 in test [1]; 0.238 in test [2]; 1.35 in [3]; 0.776 in test [4]; 0.426 in test [5]; 2.71 in test [6]. Besides, the z-score in test [7] was 0.0944 (inactive); in test [8], 0.00347; in test [9] it was -0.828; in [10], -0.253 (inactive).

For `CN(C)CCCCCCNC(=O)[C@@H]1C[C@@H]2C(=O)NCC(=O)N2[C@@H]1c1cccc(OCCO)c1`, the z-score was -0.129 in test [1]; -0.215 in [2]; -0.225 in [3]; 0.0864 in test [4]; 1.45 in [5]; -0.305 in [6]. The z-score in test [7] is -0.0086 (inactive); in test [8] it was -0.12; in test [9] it was -0.659; in test [10] it was -0.427 (inactive).

For the compound `C=CC[C@]1(C(=O)NCCN2CCOCC2)N=C(c2ccc(OCCCO)cc2)O[C@H]1c1ccccc1N=[N+]=[N-]`, the z-score is 0.0657 in test [1]; 0.572 in [2]; 0.353 in test [3]; -1.05 in [4]; -0.766 in [5]; 1.03 in [6]. The z-score in test [7] was 1.98 (inactive); in test [8] it was -0.701; in [9] it was 0.472; in [10], 0.0624 (inactive).

Regarding `CC1(C)C(=O)C(c2ccccc2)=C2CN3C(=O)N(CCc4ccccc4)C(=O)C3(Cc3ccccc3)C=C21` (stereo not given), the z-score is -0.739 in [1]; -0.295 in test [2]; 0.54 in test [3]; -0.0119 in test [4]; 0.0826 in test [5]; 0.000299 in test [6]. Besides, the z-score in test [7] is -0.385 (inactive); in test [8], -0.871; in test [9] it was -1.52; in test [10], 0.199 (inactive).

Turning to `COC(=O)[C@@]1(Cc2ccc(F)cc2)[C@H]2c3cc(C(=O)N(C)C)n(CCCNc4ccc(C(F)(F)F)cc4Cl)c3C[C@H]2CN1C(=O)c1ccccc1`, the z-score was -1.34 in test [1]; -0.851 in test [2]; -0.136 in [3]; -0.84 in [4]; -4.32 in test [5]; 2.61 in test [6]. Besides, the z-score was 0.391 (inactive) in [7], -0.777 in test [8], -2.12 in test [9] and -1.85 (inactive) in test [10].
